We go through 18 molecules from PubChem BioAssay.

Records with an inconclusive call do not appear. Activity calls are given as the source filed them. Unless noted, how the calls were made is not given here.

A short description of test [1]: growth inhibition, single agents and combos, CRL2098, cell-based, BGB or cisplatin IC20 combos, synergistic combos for chromothripsis tumors (AID 1671454; in the data active means inhibition above about 80%;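 further: cells exposed for 96 h before readout; 0% = vehicle DMSO and 100% = killing by high DMSO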). The note with it: CRL2098 osteosarcoma cells, drug combinations, stronger effect = higher value.
Test [2] is described as follows: growth inhibition, single agents and combos, HD-MB03, cell-based, BGB or cisplatin IC20 combos, synergistic combos for chromothripsis tumors (AID 1671455; in the data active means inhibition above about 83%;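 further: 0% = vehicle DMSO and 100% = high DMSO as cytotoxic control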). The note with it: HD-MB03 medulloblastoma cells, stronger effect = higher value.
Test [3] is described as follows: growth inhibition, MDA-MB-436, cell-based, BGB or cisplatin combos, synergistic combos for chromothripsis tumors (AID 1671458).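 Further: cells exposed for 96 hours; 0% = vehicle DMSO and 100% = killing by high DMSO.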 The note with it: MDA-MB-436 breast carcinoma growth inhibition, drug combinations, stronger effect = higher value.
Test [4] can be described thus: BT084 cell growth, single and combined drugs, ICGC_MB145, cisplatin and BGB IC40 combos (AID 1671461; in the data active means inhibition above about 80%;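 further: cells exposed to drugs for 96 hours; 0% = vehicle DMSO and 100% = high DMSO full killing control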). The note with it: BT084 medulloblastoma cells, drug combinations, stronger effect = higher value.
Test [5] is described as follows: RCMB18 cell growth, single agent and combined, cisplatin and BGB IC40 combos (AID 1671462; in the data active means inhibition above about 80%;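 further: cells exposed to compound for four days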). The note with it: RCMB18 medulloblastoma cells, stronger effect = higher value.
Test [6] in a line: CRL1545 cell growth, single agent and combined, cisplatin and BGB IC20 combos (AID 1671464; in the data active means inhibition above about 80%;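 further: cells exposed to compound for 96 hours before readout; 0% = vehicle DMSO and 100% = high DMSO killing control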). The note with it: CRL1545 osteosarcoma cells, stronger effect = higher value.
A short description of test [7]: viability loss in pontine glioma line – cell-based, SU-DIPG-IV, MIPE4.0, CellTiter-Glo, qHTS, dose response (AID 1347063; cut-off not given, nearly all actives have AC50 up to about 30 µM;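 further: compound exposure lasted 48 hours before the viability readout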). The note with it: CellTiter-Glo ATP luminescence. (Cellular ATP, detected with luciferase, serves as a proxy for viable cell number.)
Test [8] relates to Hepatitis C virus NS3 helicase. In words: blockers of NS3h binding to ssDNA – biochemical, fluorescence polarization, LOPAC1280 library, primary screen (AID 687035; in the data active means inhibition above about 37%). The note with it: Purified HCV NS3 helicase, Cy5-dT15 ssDNA binding fluorescence polarization; stronger effect = higher value; concentration not given here. On the technique in general: Polarisation of emitted light reports the rotation of a fluorescent probe.

Test [9] is described as follows: compounds altering Cy5-DNA-NS3h complex signal – biochemical, LOPAC1280, artefact control for HCV NS3 helicase inhibitor project (AID 687037). The note with it: Cy5-DNA-NS3h complex fluorescence interference counterscreen. (The purpose of a counterscreen is to sort out artefacts and off-target activity.)
A short description of test [10]: blockers of cellular phospholipid synthesis – cell-based, LOPAC library, screen 4, primary screen (AID 1347384). The note with it: animal cells, phospholipid biosynthesis inhibition screen; at 10 µM.

Turning to `O=c1cc(-c2cccc3c2Sc2ccccc2S3)oc(N2CCOCC2)c1`, the inhibition – broadly, the relative decrease from the control value, in per cent – in [1] (at 0.5 µM) was -29.5% (inactive); in test [1] (measured here: combination with BGB at IC20, at 0.5 µM), -49.7%; in test [1] (measured here: combination with cisplatin at IC20, at 0.5 µM), -36.1%; in [2] (at 0.5 µM), -12.6% (inactive); in test [2] (measured here: combo with BGB at IC20, at 0.5 µM), -13%; in test [2] (measured here: combo with cisplatin at IC20, at 0.5 µM) it was -6.59%. Further, the inhibition was -26.6% (inactive) in test [3] (at 0.5 µM); -22.1% in [3] (measured here: BGB combination, at 0.5 µM); -25.2% in [3] (measured here: BGB combination, at 5 µM); -36.1% in test [3] (measured here: cisplatin combination, at 0.5 µM); -24.3% in test [3] (measured here: cisplatin combination, at 5 µM); -24.9% (inactive) in test [4] (at 0.5 µM). For the same molecule, the inhibition is -8.73% in [4] (cisplatin combination, at 0.5 µM); -21.4% in [4] (cisplatin combination, at 5 µM); -12.1% in test [4] (measured here: BGB IC40 combination 0.05 uM, at 0.05 µM); -39.1% in [4] (single agent, at 5 µM); -11.1% (inactive) in test [5] (at 0.5 µM); 5.15% in test [5] (cisplatin combo, at 5 µM). Also, the inhibition in test [5] (measured here: BGB IC40 combination, at 0.05 µM) was -26.8%; in test [5] (measured here: combination with cisplatin, at 0.5 µM), -2.95%; in test [5] (single agent, at 5 µM), -8.05%; in test [6] (at 0.5 µM) it was -32.7% (inactive); in [6] (measured here: with BGB IC20 combination, at 0.5 µM), -8.28%; in test [6] (measured here: with cisplatin IC20 combination, at 0.5 µM), -48.2%. Also, the inhibition is -20.3% in test [6] (single agent, at 0.05 µM) and -31.2% in test [6] (single agent, at 5 µM).
On to `O=C(O)c1ccc(-c2c[nH]c3ncc(-c4ccccc4)cc23)cc1C1CCCC1`, for which the AC50 (commonly the concentration at which the activity in the assay is half-maximal) in test [7] is 0.372 µM (active).
In the case of `CCN(CC)CCCC(C)Nc1nc(C)cc(Nc2ccc3nc(C)cc(N)c3c2)n1` (stereo not given), the call in test [7] was inactive.
Consider `Nc1ncnc2nc(-c3ccc(N4CCOCC4)nc3)cc(-c3cccc(Br)c3)c12`, for which the inhibition in test [8] is -6% (inactive). The fluorescence ratio (interference) in test [9] was 0.9 (inactive).
Take `CC[C@H](NC(C)C)[C@H](O)c1ccc(O)c2[nH]c(=O)ccc12`: in test [7], the call was inactive.
Still for that read-out and setting: to `COc1cc(OC)c(NC(=O)Nc2cc(C)on2)cc1Cl` belongs “inactive”; to `COc1nccc(-c2c(-c3ccc(F)cc3)ncn2C2CCC(O)CC2)n1` (stereo not given), “inactive”.
Take `O=Nc1c(-c2c(O)[nH]c3cc(Br)ccc23)[nH]c2ccccc12`: in [8], the inhibition is 2% (inactive). For the same molecule, the fluorescence ratio (interference) in test [9] was 0.9 (inactive). Moreover, the concentration at half-maximal activity (AC50) in test [7] is 3.32 µM (active). The call in test [10] was active.
For `O=C1NC(=O)C(c2ccccc2[N+](=O)[O-])=C1Nc1ccc(O)c(Cl)c1`, the inhibition in test [8] was -2% (inactive). The fluorescence ratio (interference) in test [9] was 1 (inactive). Further, the call in test [7] and in test [10] was inactive.
For the molecule `CS(=O)c1ccc(-c2nc(-c3ccc(F)cc3)c(-c3ccncc3)[nH]2)cc1` (stereo not given), in test [7], the half-maximal activity concentration (AC50) was 48.1 µM (active).
Consider `CCC(C)N(C)C(=O)c1cc2ccccc2c(-c2ccccc2Cl)n1` (stereo not given), for which, in test [8], the inhibition was 0% (inactive). Besides, the fluorescence ratio (interference) in test [9] was 1 (inactive). The result in [10] was inactive.
The like results for `Cc1ccc(S(=O)(=O)/C=C/C#N)cc1` were, in that order, 0% (inactive), 1 (inactive) and “inactive”.
The like results for `CC(C)(Sc1ccc(CCN(CCCCC2CCCCC2)C(=O)NC2CCCCC2)cc1)C(=O)O` were, in that order, 3% (inactive), 1 (inactive) and “inactive”.
`N#CC(=C(/N)Sc1ccccc1N)/C(C#N)=C(\N)Sc1ccccc1N`: the concentration at half-maximal activity (AC50) in test [7] was 8.33 µM (active).
As to `C[C@@H](N)C1CCC(C(=O)Nc2ccncc2)CC1` (stereo not given in full), the outcome in [7] was inactive.
On to `O=Nc1c(-c2c(O)[nH]c3ccccc23)[nH]c2ccccc12`, for which the inhibition in test [8] is 0% (inactive). In addition, in test [9], the fluorescence ratio (interference) is 1 (inactive). For the same molecule, the result in [10] was active.
With `CC(C)C[C@@H](C(=O)N[C@H](C(=O)OC1CCCC1)c1ccccc1)[C@H](O)C(=O)NO`, the concentration at half-maximal activity (AC50) in [7] is 16.6 µM (active).
`Oc1cc(O)cc(/C=C/c2ccc(O)c(O)c2)c1`: the inhibition in [8] was -6% (inactive). The fluorescence ratio (interference) in test [9] was 0.9 (inactive). In test [10], the outcome was inactive.
